# Data taken from PubChem BioAssay (NCATS).
# Inconclusive results are not listed. Active and inactive are the calls of the source. Calls follow the shape of the dose curve; as a rule, active = well fitted curve in the direction sought with a large enough effect; inconclusive = small, poorly fitted or top-dose-only effect, or another doubt; inactive = no such curve, though single readings can be large; an effect the other way counts as inactive or inconclusive.
# Experiment: Viability qHTS for spleen associated tyrosine kinase inhibitor (SYKi) drug resistant MV4-11 cells (AID 1963824); also: nearly all actives have a fitted effect of over 35% in size
# Conditions: SYKi-resistant MV4-11 viability, CellTiter-Glo, 72 h; series mostly up to 45 µM; viability, % of control: at the top concentration
# How it was run: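 SYK inhibitor-resistant MV4-11 AML cells, 500 per well, added to predispensed compounds and incubated 72 hr at 37 C, 5% CO2. Viability measured by CellTiter-Glo luminescence after 10 min at room temperature.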
row,SMILES,"viability, % of control"
1,CN1C(=O)CN=C(c2ccccc2)c2cc([N+](=O)[O-])ccc21,86.8% (inactive)
2,CC(C)(C)NCC(O)c1cc(Cl)c(N)c(C(F)(F)F)c1 (stereo not drawn),89.2% (inactive)
3,CCOC(=O)NC(O)C(Cl)(Cl)Cl (stereo not drawn),92% (inactive)
4,O=c1[nH]oc2c1CCNC2,78.1% (inactive)
5,CC(O)CN1CCN(CC(=O)[O-])CCN(CC(=O)[O-])CCN(CC(=O)[O-])CC1.[Gd+3] (stereo not drawn),97.7% (inactive)
6,CC(C)(N)Cc1ccc(Cl)cc1,71.1% (inactive)
7,ClCCN1CCCC1,94% (inactive)

# Experiment: Cellular viability qHTS for adrenocortical cancer (ACC) cell line SW-13 (AID 1963989); also: nearly all actives have a fitted effect of over 65% in size; also: potency is read from the fitted curve at half-maximal effect;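 as to activity (max response): cells grown in serum-free medium with ITS supplement; % is scaled to controls: 0 for no effect and ±100 for the full control effect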
# Conditions: SW-13 ACC cells viability, CellTiter-Glo, 48 h; activity (max response): stronger effect = lower value
# How it was run: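 48 h treatment, SW-13 in ITS/DMEM serum-free; doses up to 46 uM; readout CellTiter-Glo luminescence; curve fit four-parameter logistic.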
SMILES,activity (max response),Potency
O=C(CCCCl)c1ccc(F)cc1,6.97% (inactive),
COc1ccccc1N1CCNCC1,-19.4% (inactive),
CC(C)(C)NCC(O)c1cc(Cl)c(N)c(Cl)c1 (stereo not drawn),11.4% (inactive),
O=C1c2ccccc2C(=O)c2ccccc21,3.51% (inactive),
CC1OC(C)OC(C)O1 (stereo not drawn),14% (inactive),
CCNc1nc(Cl)nc(NCC)n1,-2.51% (inactive),
c1ccc2c(c1)sc1ccccc12,0.898% (inactive),
CN[C@@H](C)[C@H](O)c1ccccc1,-4.49% (inactive),
C[C@@H](C1CC[C@@]2(O)C3=CC(=O)[C@@H]4C[C@@H](O)[C@@H](O)C[C@]4(C)[C@H]3CC[C@]12C)[C@H](O)CCC(C)(C)O (stereo partly drawn),-1.09% (inactive),
CCN(Cc1ccc(Cl)nc1)/C(=C/[N+](=O)[O-])NC,3.71% (inactive),
CN(C)[C@@H]1C(=O)C(C(N)=O)=C(O)[C@@]2(O)C(=O)C3=C(O)c4c(O)cccc4[C@@](C)(O)[C@H]3[C@H](O)[C@@H]12,4.8% (inactive),
CC[N+](CC)(CC)CC,9.95% (inactive),
CC(C)(C)NCC(O)c1ccccc1Cl (stereo not drawn),3.76% (inactive),
NP(N)(=O)NC(=O)c1ccc(F)cc1,6.62% (inactive),
CCOC(=O)NC(C)(C)Cc1ccc(Cl)cc1,-3.94% (inactive),
COP(=S)(OC)Oc1cc(Cl)c(Cl)cc1Cl,7.21% (inactive),
NCC(CC(=O)O)c1ccc(Cl)cc1 (stereo not drawn),-6.89% (inactive),
CCCN(CCC)c1c([N+](=O)[O-])cc(S(N)(=O)=O)cc1[N+](=O)[O-],,7.94 µM (active)

SMILES,activity (max response),Potency
CCC1(C2=NCCN2)Cc2ccccc2O1 (stereo not drawn),12% (inactive),
CCc1ccc(C2CCNCC2)cc1,-14% (inactive),
CC(Cc1ccc(O)cc1)NCC(O)c1cc(O)cc(O)c1 (stereo not drawn),10.9% (inactive),
C1CN2CCC1CC2,2.77% (inactive),
O=[N+]([O-])/N=C1\NCCN1Cc1ccc(Cl)nc1,-5.88% (inactive),
CC1NCCOC1c1ccccc1 (stereo not drawn),-0.553% (inactive),
COC(=O)[C@@H](N)CCCN/C(N)=N/[N+](=O)[O-],3% (inactive),
COC(=O)C(Cl)C(=O)OC,-3.15% (inactive),
CC(C)NC(C)C,17.3% (inactive),
C[N+](C)(C)CCOC(=O)C(O)(c1ccccc1)c1ccccc1,-5.79% (inactive),
O=C(O)COc1ccccc1,18.4% (inactive),
CN(C)CCc1ccc(O)cc1,-2.47% (inactive),
NN=C(N)N,12.8% (inactive),
CC(C)(C)NCC(O)c1cc(Cl)c(N)c(C(F)(F)F)c1 (stereo not drawn),9.74% (inactive),
CCOC(=O)NC(O)C(Cl)(Cl)Cl (stereo not drawn),3.24% (inactive),
CC(O)CN1CCN(CC(=O)[O-])CCN(CC(=O)[O-])CCN(CC(=O)[O-])CC1.[Gd+3] (stereo not drawn),0.662% (inactive),
CC(C)(N)Cc1ccc(Cl)cc1,9.02% (inactive),
ClCCN1CCCC1,12.8% (inactive),
